Screening results as filed in PubChem BioAssay.
ANO1 block: blocks the mouse calcium-activated chloride channel TMEM16A; normalized B-score (activity score, 25-100; higher = stronger inhibition) at 10 µM; HEK293 TMEM16A/YFP iodide influx fluorescence, ionomycin; actives 1.2% (n = 310,000);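 active = ratio plate-corrected score three or more library SD toward inhibition, starting fluorescence score within five deviations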;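 also: score derived from kinetic fluorescence span divided by baseline fluorescence per well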
Cardiac RTF inh: cardiac RTF calcium desensitization; P19429+P45379; IANBD-labeled cardiac RTF, Ca2+ fluorescence; AID 493244; inhibition, % at 7.15 µM; actives 0.12% (n = 340,000);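 active = inhibition above the mean inhibition of all tested compounds plus 3 SD, cut at about 17% in these data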;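 also: assay run at fixed EC70 calcium of 1.6 mM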
cardiac RTF act: cardiac RTF calcium sensitization | activation, % at 7.2 µM | P19429+P45379 | IANBD-labeled TnC RTF fluorescence at EC20 calcium; 0% EC20 calcium, 100% full calcium | AID 493008 | actives 0.24% (n = 340,000);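 active = activation above the mean over all tested compounds plus 3 SD, cut at about 30% in these data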;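 also: rise in fluorescence read as greater calcium sensitivity of cardiac thin filaments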
CRFBP-R2 block: antagonists of CRF-binding protein/CRF-R2 receptor complex; HEK293 CRF-R2/CRF-BP, CRF-induced calcium fluorescence; inhibition, % at 11.8 µM; actives 0.59% (n = 350,000);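 active = inhibition of the ligand-induced calcium signal above about 50% at the single tested concentration, limit read from the data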
ANO1 activ: mouse TMEM16A channel activation, primary screen; HEK293 TMEM16A/YFP-H148Q/I152L, iodide quench fluorescence; hits give low values; actives 0.3% (n = 340,000); AID 623877; Q8BHY3; B-score at 10 µM;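 active = fluorescence-ratio B-score plate-corrected deviation score at least 3 library SD below zero, with starting fluorescence score within 5 deviations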;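 also: channel opened by trigger with iodide after compound preincubation; score built on the fluorescence ratio of max minus min over baseline; more negative score means more quench and so TMEM16A activation or potentiation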
CRFBP-R2 agonist: agonists of human CRF-binding protein/CRF-R2 receptor complex | HEK293 CRF-R2/CRF-BP, calcium dye fluorescence (FLIPR); percent of saturating CRF peptide response | activation, % at 13.2 µM | actives 0.46% (n = 350,000) | AID 588473;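 active = activation of at least 50%, plus an integration ratio under a set limit after plate pattern correction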;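 also: plate controls were neutral control wells without compound for no effect and CRF at EC100 for full effect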
TMEM16A reconf: re-confirmation of mouse TMEM16A chloride channel inhibitors; actives 39% (n = 2,300); HEK293 TMEM16A/YFP-H148Q, iodide quench fluorescence; ionomycin added to raise cell calcium; inhibition, % at 10 µM; shares compounds with ANO1 block; AID 652189;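 active = mean duplicate percent inhibition, scaled so buffer wells are 0 and the reference blocker 100, over three buffer SD above buffer mean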
TMEM16A Ca cntr: calcium mobilization counter-screen hit for TMEM16A inhibitor series | calcium response (% of ionomycin), % at 10 µM | AID 652231 | TMEM16A/YFP HEK293, Fluo4 calcium mobilization | actives 2% (n = 2,300) | shares compounds with ANO1 block;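 active = duplicate-averaged calcium signal over 20% of the ionomycin maximum, relative to buffer baseline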;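 also: each well's signal is peak minus trough fluorescence divided by its pre-addition baseline; 0% = buffer wells and 100% = ionomycin wells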
Parental YFP cnt: counter-screen for TMEM16A inhibitors: effect in parental YFP-HEK293 cells; shares compounds with ANO1 block; iodide YFP quench, ionomycin; YFP ratio F(max-min)/F0 at 10 µM; 2,300 tested, under 10 active; AID 652233;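 active = yellow fluorescent protein signal ratio exceeding the buffer control mean by over 5 SD of those controls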;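 also: ratio is mean of duplicate wells from kinetic YFP trace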
ClC-1 rat inh: blocks the rat ClC-1 voltage-dependent chloride channel; shares compounds with ANO1 block; CHO ClC-1-YFP, iodide influx fluorescence quench; iodide control reads 0, buffer control 100; ratio percent, % at 10 µM; 2,300 tested, under 10 active;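 active = duplicate-mean ratio percent above the mean of iodide-only control wells, which defines zero, plus 5 of their SD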;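 also: higher percent means stronger block of ClC-1 iodide influx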
Target sequence (P35524 whole entry, looked up): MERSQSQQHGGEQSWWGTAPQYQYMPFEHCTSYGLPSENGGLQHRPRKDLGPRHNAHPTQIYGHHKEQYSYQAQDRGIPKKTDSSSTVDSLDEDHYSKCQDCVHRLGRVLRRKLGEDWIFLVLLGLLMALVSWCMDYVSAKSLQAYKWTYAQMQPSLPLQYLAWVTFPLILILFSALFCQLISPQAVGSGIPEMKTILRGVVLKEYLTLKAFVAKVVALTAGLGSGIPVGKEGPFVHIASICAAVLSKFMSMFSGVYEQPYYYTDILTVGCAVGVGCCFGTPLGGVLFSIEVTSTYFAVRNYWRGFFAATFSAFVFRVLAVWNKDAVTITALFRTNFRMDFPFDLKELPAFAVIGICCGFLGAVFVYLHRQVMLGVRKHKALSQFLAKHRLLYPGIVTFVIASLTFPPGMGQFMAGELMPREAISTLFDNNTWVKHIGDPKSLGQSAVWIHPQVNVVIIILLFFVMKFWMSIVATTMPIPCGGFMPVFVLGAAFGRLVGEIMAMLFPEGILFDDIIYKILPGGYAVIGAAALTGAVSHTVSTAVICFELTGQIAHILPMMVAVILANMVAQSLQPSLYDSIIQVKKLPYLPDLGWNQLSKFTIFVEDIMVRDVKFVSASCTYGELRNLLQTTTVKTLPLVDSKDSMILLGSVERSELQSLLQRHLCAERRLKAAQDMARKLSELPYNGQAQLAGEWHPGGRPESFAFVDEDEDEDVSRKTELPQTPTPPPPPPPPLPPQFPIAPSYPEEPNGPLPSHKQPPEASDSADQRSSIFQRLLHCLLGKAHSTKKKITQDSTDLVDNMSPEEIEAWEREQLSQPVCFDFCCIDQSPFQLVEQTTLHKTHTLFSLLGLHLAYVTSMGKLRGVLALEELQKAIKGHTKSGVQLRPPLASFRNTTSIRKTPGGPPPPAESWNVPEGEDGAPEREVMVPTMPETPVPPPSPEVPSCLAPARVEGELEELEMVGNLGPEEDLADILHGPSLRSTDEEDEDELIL
The depositor's hits bear a star; i = inactive; · = no result given. Most compounds without a hit are left out; they make up all but 2.4% or so of the library.

SMILES	ANO1 block	Cardiac RTF inh	cardiac RTF act	CRFBP-R2 block	ANO1 activ	CRFBP-R2 agonist	TMEM16A reconf	TMEM16A Ca cntr	Parental YFP cnt	ClC-1 rat inh
CCCc1cc(C(=O)N2CCN(c3ccc(C(F)(F)F)cn3)CC2)sc1C	100*	-3.9	8.9	7.5	i	1.7	i	i	-1.25	-5.5
CCc1ccc(S(=O)(=O)NCc2csc(-c3ccccc3)n2)s1	i	-7.2	2.3	3.1	i	-2.0	·	·	·	·
CCOC(=O)CN1C(=O)C2(OCCCO2)c2cc(Br)ccc21	i	-2.9	2.7	-3.9	i	1.2	·	·	·	·
O=S(=O)(Nc1ccc(Cl)cc1)c1ccc2c(c1)CCO2	25*	1.1	-0.5	-9.2	i	-1.4	i	i	-0.933	-8.5
Cc1ccc(C)c(OCC(=O)NCCNC(=O)COc2cc(C)ccc2C)c1	100*	3.0	-4.9	2.5	i	0.1	i	i	-1.25	-12.5
Cc1cc(O)c(C(C)C)cc1N=Nc1ccccc1C(=O)O	i	-2.7	-2.3	7.3	i	-0.7	37.5%*	i	-0.732	-8.0
COc1ccc(-c2nnc(-c3cc4ccccc4oc3=O)o2)cc1	i	-1.1	5.1	26.4	i	-1.5	·	·	·	·
CCOc1ccc(C(=O)C(C)OC(=O)C2CCN(c3ccc(C(F)(F)F)cn3)CC2)cc1 (configuration not stated)	25*	-6.3	-13.7	-12.9	i	4.9	i	i	-1.14	-12.0
COc1ccc(NS(=O)(=O)c2ccc(-c3cnc(C4CC4)o3)cc2)cc1OC	25*	-7.3	4.3	-4.8	i	-1.8	34.5%*	i	-1.01	-24.0
COc1ccc(-c2nc(C#N)c(N3CCc4ccccc4C3)o2)cc1OC	100*	-2.6	-0.2	6.7	i	0.2	i	i	-0.932	-14.0
Cc1ccc(Oc2ccccc2NC(=O)CSCC(=O)Nc2cc(C)on2)cc1	i	-4.8	-3.2	8.1	i	-2.6	21.5%*	i	-1.01	-11.0
Cc1ccc(-c2nnc(NC3CCCC3)s2)cc1	i	-2.3	-6.3	-1.8	i	1.1	·	·	·	·
COc1cc2c3nnc(-c4ccc(F)cc4)c-3cn(Cc3cccc(C)c3)c2cc1OC	i	-34.0	17.8	-16.9	i	4.7	·	·	·	·
COc1ccc(NC(=O)CSc2nnc(NC(=O)c3ccccc3C(=O)O)s2)cc1	i	-5.8	0.8	28.5	i	-0.3	·	·	·	·
CO/N=C/c1cccn1-c1nccc(OC)c1C#N	i	·	·	44.2	i	-0.6	·	·	·	·
CCCN1CCN(C(=O)c2ccc(Sc3ccc(C)cc3)c(NC(C)=O)c2)CC1	i	-9.5	-3.2	22.2	i	-4.6	·	·	·	·
Cc1c(Cl)cccc1NC(=O)C1COc2ccccc2O1 (configuration not stated)	i	7.5	-0.9	2.6	i	-1.3	·	·	·	·
CCCCn1c(CN2CCN(c3cccc(Cl)c3)CC2)nc2c1c(=O)n(C)c(=O)n2C	25*	-5.0	3.8	17.9	i	0.3	i	i	-1.13	-12.0
Cc1ccc(-c2csc(NC(=O)c3cccc(C)c3)c2C(=O)O)cc1	i	-5.2	11.4	27.9	i	-0.2	·	·	·	·
COc1ccc(CNC(=O)c2ccc(N3CCCC3=O)cc2)cc1	100*	-5.1	-3.5	3.8	i	6.0	i	i	-1.2	1.5
COc1ccc2cc(CO)c3cc(OC)c(OC)cc3c2c1	·	-4.5	14.1	1.9	i	-3.5	·	·	·	·
CCN(CC)S(=O)(=O)c1cccc(NC(=O)COc2ccc(Cl)cc2Br)c1	25*	3.2	5.7	1.1	i	0.3	i	i	-0.977	-8.5
O=C(O)c1cnn(-c2nc(-c3cccc(F)c3)cs2)c1C(F)(F)F	i	2.8	3.0	8.3	i	0.7	·	·	·	·
COc1ccccc1-c1nc(C#N)c(N2CCc3ccccc3C2)o1	100*	-5.8	0.1	26.6	i	-0.8	i	i	-1.22	-18.0
N/C(=N\O)c1ccc(N2CCN(c3ncccc3C(F)(F)F)CC2)nc1	i	-7.1	4.6	-18.4	i	-0.9	·	·	·	·
SMILES	ANO1 block	Cardiac RTF inh	cardiac RTF act	CRFBP-R2 block	ANO1 activ	CRFBP-R2 agonist	TMEM16A reconf	TMEM16A Ca cntr	Parental YFP cnt	ClC-1 rat inh
O=S(=O)(Nc1ccc(S(=O)(=O)N2CCCCC2)cc1)c1ccc(Br)s1	25*	-5.6	-7.3	-4.8	i	-3.2	i	i	-0.949	-3.5
Nc1cc(=O)[nH]c(SCC(=O)Nc2ccccc2-c2ccccc2)n1	i	-4.8	3.4	2.4	i	0.8	·	·	·	·
CCC(C)(C)C1CCC2(CC1)NC(=O)N(CC(=O)NC(C)CCc1ccccc1)C2=O (configuration not stated)	·	-10.1	-16.3	-28.9	i	-0.2	·	·	·	·
CCN(CC(=O)Nc1c(F)cccc1F)C(=O)Cn1[nH]c(=O)c2ccccc2c1=O	·	-7.9	8.8	2.4	i	2.7	·	·	·	·
CC(C)(CC(=O)N1CCN(c2ccc(Cl)cc2)CC1)CC1=NS(=O)(=O)c2ccccc2N1	25*	-5.2	0.4	-43.7	i	-2.3	i	i	-1.1	-8.0
O=C(COc1ccccc1Cl)Nc1cc(NC(=O)COc2ccccc2Cl)cc(C(=O)O)c1	i	4.8	-4.2	1.9	i	-0.8	·	·	·	·
Cc1ccc(S(=O)(=O)N2CCC(C(=O)OC(C)C(=O)N(C)c3ccccc3)CC2)cc1C (configuration not stated)	·	-2.4	1.4	1.4	i	-1.0	·	·	·	·
CCOc1ccccc1NC(=O)NNC(=O)COc1cccc(C)c1C	i	7.5	-3.9	-5.4	i	-0.3	·	·	·	·
CCOC(=O)C(Cc1ccc(NC(=O)/C(=C\c2ccccc2)NC(=O)c2ccccc2)cc1)N1C(=O)c2ccccc2C1=O (configuration not stated)	i	-15.1	12.4	16.1	i	10.3	·	·	·	·
N#CC1(Nc2cccc(Br)c2)C(=O)Nc2ccccc21 (configuration not stated)	100*	-7.2	-0.3	-36.3	i	11.2	63.5%*	i	-0.897	-13.0
